Experimental data as given in ChEMBL document CHEMBL1201862, “PubChem BioAssay data set” (2004).
Out of some 57,000 sequences screened, about 4,100 (7.2%) were called active. No stated cut-off is given here; in the data, active = GI50 up to about 1.1 µM and inactive = higher. A selection follows. Measured potencies and affinities stand elsewhere.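 Tested at 5 concentrations; 48 h exposure; 96-well plates; endpoints linearly interpolated, else capped at highest concentration. GI50: concentration for 50% inhibition of growth.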

Each substance was assayed on COLO 205 (assay: NCI tumour cell line growth inhibition, 48 h).

| Substance | GI50 [µM] |
| --- | --- |
| [Bis(aminomethyl)pentamethylenesilane]dichloropaltinum(II), CHEMBL2146202 | 2.07 |
| [Bis(aminomethyl)tetramethylenesilane]tetrachloropaltinum(IV), CHEMBL2146189 | 8.51 |
| [Bis(aminomethyl)dimethylsilane]dichloroplatinum (II), CHEMBL2146201 | 24.3 |
| cis-Bis[[(trimethylsilyl)methyl]amino]tetrachloroplatinum(IV), CHEMBL2146191 | 2.07 |
| [Bis(aminomethyl)tetramethylenesilane]dichloropaltinum(II), CHEMBL2146205 | 20.1 |
| [Bis(aminomethyl)pentamethylenesilane]tetrachloropaltinum(IV), CHEMBL2146204 | 1.53 |
| [Bis(aminomethyl)ethylmethylsilane]tetrachloroplatinum(IV), CHEMBL2146192 | 5.15 |
| mu-(1,7-nanodiamine-N,N')bis-(cis-aminedichloroplatimum (II)), CHEMBL2146215 | 6 |
| [Bis(aminomethyl)dimethylsilane]tetrachloroplatinum(IV), CHEMBL2146190 | 11.6 |
| [Bis(aminomethyl)diethylsilane]tetrachloroplatinum(IV), CHEMBL2146203 | 11.9 |
| CISPLATIN, CHEMBL11359 | 13.4 |
